# USP8 inh: blocks human USP8 ubiquitin-rhodamine cleavage. 47,000 compounds, 4.2% hits. inhibition, % at 20 µM. P40818. purified USP8, Ub-rhodamine cleavage fluorescence, 30 min
# UCHL1 inh: inhibitors of human UCHL1 deubiquitinase. P09936. purified UCHL1, Ub-rhodamine cleavage fluorescence. inhibition, % at 20 µM. 47,000 compounds, 0.2% hits. AID 1645859
# USP7 block: human USP7 deubiquitinase inhibition. Q93009. 47,000 compounds, 0.3% hits. purified USP7, Ub-rhodamine cleavage fluorescence. inhibition, % at 20 µM. AID 1645854
# USP10 block: blocks human USP10 ubiquitin-rhodamine cleavage. purified USP10, Ub-rhodamine fluorescence, 60 min. Q14694. inhibition, % at 20 µM. 47,000 compounds, 1.1% hits
# The depositor's hits bear a star. Hits are enriched below; roughly 4.6% of the tested compounds scored in any of these assays. Rule as the data show it: active = inhibition above about 30%; inactive = the rest.
SMILES,USP8 inh,UCHL1 inh,USP7 block,USP10 block
CCc1ccc(N2CC(c3nnc(NC(=O)Cc4ccc(C)cc4)s3)CC2=O)cc1 (configuration not stated),-70,0,11,11
CCn1cc(Cn2cc(N)cn2)cn1,73*,0,-2,1
Fc1cccc(-c2nnc3ccc(SCc4ccccn4)nn23)c1,-113,-1,0,3
O=c1cc(-c2cc3ccccc3oc2=O)c2ccc(O)cc2o1,19,4,-1,2
CC(=O)Nc1ccc(S(=O)(=O)Nc2cncc(C(=O)NCc3ccc4c(c3)OCO4)c2)cc1,6,3,7,-2
c1ccc(-c2noc(NC3CCCC3)n2)cc1,-2,-1,-11,8
Cc1c(Cl)cccc1NC(=O)c1[nH]nc2c1COc1ccccc1-2,35*,-8,1,2
COc1ccc(-c2cc3nc([C@H](C)NC(=O)Cc4cc(F)ccc4F)nn3cn2)cc1,14,22,46*,37*
CCOc1ccc(C(=O)Oc2ccc(-n3cnnn3)cc2)cc1,33*,-4,4,18
Cc1ccc(N2CC(c3nc4ccccc4n3CCCCOc3ccccc3)CC2=O)cc1 (configuration not stated),5,8,13,11
COc1ccccc1Cc1nnc(C2(c3ccccc3)CCOCC2)o1,16,1,-39,-3
O=C(Nc1ccc(Br)cc1)c1cc(=O)[nH]c2ccccc12,21,2,13,19
Cc1nc(-c2cccc(NC(=O)C3CC(=O)N(c4ccc(C)c(C)c4)C3)c2)no1 (configuration not stated),-6,-24,-17,-5
CCC(NC(=O)Nc1c(F)cccc1F)(C(F)(F)F)C(F)(F)F,12,0,5,3
Cc1ccc(-n2ccn3c(CCC(=O)NCc4ccco4)nnc3c2=O)cc1C,-34,-2,5,-1
CCOC(=O)N1CCN(C(=O)c2cn(CC)c3ccc(S(=O)(=O)N4CCc5ccccc5C4)cc3c2=O)CC1,46*,1,0,0
c1coc(-c2cc3nc(NCc4ccc5c(c4)OCO5)ccn3n2)c1,58*,0,11,-5
COc1ccc(Cn2c(C(=O)O)c(CNCc3cccs3)c3ccccc32)cc1,8,-4,-17,-4
O=C1CC(C(=O)NCCc2ccccc2)n2c(nc3ccccc32)N1 (configuration not stated),43*,-1,5,17
O=C(c1cn(-c2cc(Nc3ccccc3)ncn2)cn1)N1CCC2(CC1)OCCO2,-11,-6,-7,-1
COc1ccccc1NS(=O)(=O)c1ccc2oc(Nc3ccc4c(c3)CCC4)nc2c1,51*,6,10,27
C/C(Nc1ccc2oc(=O)ccc2c1)=C1/C(=O)CC2[C@H]1C2(C)C (some centres not stated),41*,-8,-7,-8
Cc1ccc(C)c(S(=O)(=O)N2CCN(c3nc(-c4cccs4)nc4ccccc34)CC2)c1,-47,0,5,2
O=C1NC[C@@H](CCC(=O)N2CCCC2)N2C[C@@H](NCc3ccccc3)C[C@@H]12,0,-2,30*,-2
CC1OC1C(=O)[C@]1(O)[C@H](C)[C@@H](O)[C@@]23O[C@@]2([C@H](O)c2c(O)cccc2C3=O)[C@H]1O (some centres not stated),-7,1,6,-3
SMILES,USP8 inh,UCHL1 inh,USP7 block,USP10 block
NC(=O)C1(N2CCCCC2)CCN(CC(=O)Nc2ccc(N3CCOCC3)cc2)CC1,14,3,3,0
COc1ccc(C2CC(=O)c3cnc4c(c3C2)c(=O)n(C)c(=O)n4C)cc1 (configuration not stated),-2,1,2,-2
O=S(=O)(Nc1nc(-c2ccco2)c(-c2ccco2)s1)c1ccc(F)cc1F,37*,8,-19,-5
COc1ccc(NC(=O)Cn2cc(C(=O)c3ccccc3)c(=O)c3cc(Cl)ccc32)cc1OC,15,6,7,33*
O=C(NC1CC1)C1c2ccccc2C(=O)N(C2CCCC2)C12CCCCC2 (configuration not stated),-2,-3,-3,-4
O=C(Oc1ccc(-c2csnn2)cc1)C1CC1,4,-2,-30,1
Cc1ccc(CNC(=O)CCCc2nnc3c(=O)n(-c4cccc(F)c4)ccn23)cc1,36*,2,5,-3
COc1ccccc1C1(NC(=O)c2c(C)noc2C)CCCC1,1,-4,-4,0
COc1ccccc1CNC(=O)CCC1CCCC1,3,1,-27,4
Cc1cc(F)ccc1NC(=O)Cc1nnc(-c2ccc3ncccc3c2)o1,47*,-1,5,-3
Cc1nnc2ccc(-c3cccc(NC(=O)c4ccccc4F)c3)nn12,2,0,-2,2
CC(C)=CCc1c2c(c3occ(-c4ccc(O)c(O)c4)c(=O)c3c1O)C=CC(C)(C)O2,26,15,-12,63*
CCOc1cccc2cc(-c3cc(=O)oc4cc(OC)ccc34)oc12,51*,1,2,-3
Cc1ccc(C)c(Nc2nc3c(S(=O)(=O)c4ccccc4)nnn3c3ccccc23)c1,39*,3,7,4
CCOc1ccc(NC(=O)COC(=O)C2(c3ccc(F)cc3)CCCC2)cc1,6,5,8,14
O=C(COC(=O)C(Cc1c[nH]c2ccccc12)NC(=O)c1ccccc1Cl)c1ccc([N+](=O)[O-])cc1 (configuration not stated),-107,5,4,28
COc1cc(NC(=O)CSc2nc3ncccc3o2)ccc1Cl,85*,7,-4,-4
CSc1ccccc1NC(=O)c1ccc2c(c1)-c1ccccc1S(=O)(=O)N2C,15,3,9,8
CCCCCCCCCc1cc(OC(=O)c2c(CCCCCCCCC)cc(O)cc2O[C@@H]2O[C@H](CO)[C@@H](O)[C@H](O)[C@H]2O)cc(O)c1C(=O)O,95*,84*,100*,97*
Cc1nc2cc(N3CC(C(=O)Nc4ccc(F)cc4C)CC3=O)ccc2o1 (configuration not stated),22,1,2,0
CC(=O)N(O)[C@@H]1c2cc(C#N)ccc2OC(C)(C)[C@H]1O,34*,0,1,2
COc1ccc(C(C(=O)NCc2ccccc2)N(C(=O)CCN2CCc3ccccc32)c2ccc(C)c(C)c2)cc1 (configuration not stated),-45,-30,-10,-6
O=C(Cn1c(-c2nc(-c3cccc(F)c3)no2)cccc1=O)NCc1ccco1,87*,13,5,38*
Cc1ccc(NC(=O)Cn2c(=O)n(CC(=O)NCCc3ccccc3)c(=O)c3sccc32)cc1C,50*,0,19,40*
COc1cccc(C(=O)Nc2cc3c4c(c2)CC(=O)N4CCC3)c1,65*,2,-2,-1
Cc1cc(=O)n(CC(=O)Nc2ccccc2F)c(N2CCCC2)n1,22,2,0,0
CN(Cc1ccccc1)C(=O)Cn1c(=O)[nH]c2c(-c3ccccc3)c[nH]c2c1=O,46*,-9,1,-8
COc1cc(Cl)c(NC(=O)C2Cc3ccccc3N2C(=O)c2ccccc2)c(OC)c1 (configuration not stated),-8,1,1,36*
O=S(=O)(c1ccccc1Cl)N1CCN(c2ccc3nnc(-c4ccco4)n3n2)CC1,50*,40*,34*,39*
